HP1b binding inh = HP1-beta chromodomain-methylated histone interaction inhibition. Potency, µM (highest dose often 114 µM), for inactives: at the top dose activity change, negative = inhibition, usual class: inhibitors. actives 0.56% (n = 390,000). AlphaScreen HP1-beta / biotin-H3K9me3 peptide binding. AID 540317. P83916; further: nearly all actives have a fitted effect of over 70% in size
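Compound inhibition of the preformed complex between 50 nM HP1-beta and 50 nM biotinylated H3K9me3 peptide was read by AlphaScreen. Buffer was PBS pH 7.4 with 0.01% Tween-20. Incubations ran 30 min at room temperature, with 10 ug/mL donor/acceptor beads.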
G9a inh = G9a (human) methyltransferase inhibition. actives 8.8% (n = 350,000). AID 504332. Q96KQ7. Potency, µM (titrated, usually from 102 µM), inactives show top-dose activity, negative = inhibition, hits mostly inhibitors. G9a H3K9 monomethylation, AlphaScreen, 2 h; further: on the % scale 0 is the no-effect control and ±100 the full control effect; nearly all actives have a fitted effect of over 75% in size
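Step 1: enzyme (final 20 nM) with compound, 15 min RT. Step 2: substrate peptide 500 nM and SAM 20 uM, 2 h RT. Step 3: anti-H3K9me1 antibody and AlphaScreen beads, 10 min, then plate read.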
L3MBTL1 block = blocks human L3MBTL1; AlphaScreen L3MBTL1–H3K9me1 peptide binding; Q9Y468; Potency, µM (titrated, usually from 57.1 µM), for the others: top-dose activity, negative = inhibition, usual class: inhibitors; actives 0.66% (n = 230,000); further: on the % scale 0 is the no-effect control and ±100 the full control effect; nearly all actives have a fitted effect of over 60% in size
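Read-out is AlphaScreen signal from streptavidin donor and nickel chelate acceptor beads (10 ug/mL final each) bridging L3MBTL1 (50 nM) and biotinylated K9-monomethylated H3(1-15) peptide (75 nM), after 30 min compound exposure at room temperature.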
Sfp inh = blocks B. subtilis Sfp PPTase activity. Q9F4F7. Biochemical Sfp PPTase activity, qHTS. Potency, µM, inactives show largest response in the series, negative = inhibition, hits mostly inhibitors. actives 3.5% (n = 310,000);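 further: the enzyme is Sfp with the accession as filed and its product quenches rhodamine fluorescence; 0% = enzyme reaction without inhibitor and -100% = no enzyme wells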
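Fluorescence-quenching assay with 15 nM Sfp, 5 uM rhodamine-CoA and 12.5 uM BHQ-2-labelled ybbR peptide in pH 7.6 Hepes/MgCl2 buffer. Enzyme was pre-incubated with compound for 15 min at room temperature. Rate was taken from the 30-min fluorescence change (525/598 nm).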
BAZ2B block = blocks human BAZ2B; Q9UIF8; AlphaScreen BAZ2B-H3K14Ac peptide displacement; Potency, µM (highest dose often 114 µM), for the others: at the top dose activity change, negative = inhibition, most hits filed as inhibitors; actives 4.4% (n = 360,000); AID 504333; further: on the % scale 0 is the no-effect control and ±100 the full control effect; nearly all actives have a fitted effect of over 60% in size
Target sequence (Q9UIF8 whole entry, looked up): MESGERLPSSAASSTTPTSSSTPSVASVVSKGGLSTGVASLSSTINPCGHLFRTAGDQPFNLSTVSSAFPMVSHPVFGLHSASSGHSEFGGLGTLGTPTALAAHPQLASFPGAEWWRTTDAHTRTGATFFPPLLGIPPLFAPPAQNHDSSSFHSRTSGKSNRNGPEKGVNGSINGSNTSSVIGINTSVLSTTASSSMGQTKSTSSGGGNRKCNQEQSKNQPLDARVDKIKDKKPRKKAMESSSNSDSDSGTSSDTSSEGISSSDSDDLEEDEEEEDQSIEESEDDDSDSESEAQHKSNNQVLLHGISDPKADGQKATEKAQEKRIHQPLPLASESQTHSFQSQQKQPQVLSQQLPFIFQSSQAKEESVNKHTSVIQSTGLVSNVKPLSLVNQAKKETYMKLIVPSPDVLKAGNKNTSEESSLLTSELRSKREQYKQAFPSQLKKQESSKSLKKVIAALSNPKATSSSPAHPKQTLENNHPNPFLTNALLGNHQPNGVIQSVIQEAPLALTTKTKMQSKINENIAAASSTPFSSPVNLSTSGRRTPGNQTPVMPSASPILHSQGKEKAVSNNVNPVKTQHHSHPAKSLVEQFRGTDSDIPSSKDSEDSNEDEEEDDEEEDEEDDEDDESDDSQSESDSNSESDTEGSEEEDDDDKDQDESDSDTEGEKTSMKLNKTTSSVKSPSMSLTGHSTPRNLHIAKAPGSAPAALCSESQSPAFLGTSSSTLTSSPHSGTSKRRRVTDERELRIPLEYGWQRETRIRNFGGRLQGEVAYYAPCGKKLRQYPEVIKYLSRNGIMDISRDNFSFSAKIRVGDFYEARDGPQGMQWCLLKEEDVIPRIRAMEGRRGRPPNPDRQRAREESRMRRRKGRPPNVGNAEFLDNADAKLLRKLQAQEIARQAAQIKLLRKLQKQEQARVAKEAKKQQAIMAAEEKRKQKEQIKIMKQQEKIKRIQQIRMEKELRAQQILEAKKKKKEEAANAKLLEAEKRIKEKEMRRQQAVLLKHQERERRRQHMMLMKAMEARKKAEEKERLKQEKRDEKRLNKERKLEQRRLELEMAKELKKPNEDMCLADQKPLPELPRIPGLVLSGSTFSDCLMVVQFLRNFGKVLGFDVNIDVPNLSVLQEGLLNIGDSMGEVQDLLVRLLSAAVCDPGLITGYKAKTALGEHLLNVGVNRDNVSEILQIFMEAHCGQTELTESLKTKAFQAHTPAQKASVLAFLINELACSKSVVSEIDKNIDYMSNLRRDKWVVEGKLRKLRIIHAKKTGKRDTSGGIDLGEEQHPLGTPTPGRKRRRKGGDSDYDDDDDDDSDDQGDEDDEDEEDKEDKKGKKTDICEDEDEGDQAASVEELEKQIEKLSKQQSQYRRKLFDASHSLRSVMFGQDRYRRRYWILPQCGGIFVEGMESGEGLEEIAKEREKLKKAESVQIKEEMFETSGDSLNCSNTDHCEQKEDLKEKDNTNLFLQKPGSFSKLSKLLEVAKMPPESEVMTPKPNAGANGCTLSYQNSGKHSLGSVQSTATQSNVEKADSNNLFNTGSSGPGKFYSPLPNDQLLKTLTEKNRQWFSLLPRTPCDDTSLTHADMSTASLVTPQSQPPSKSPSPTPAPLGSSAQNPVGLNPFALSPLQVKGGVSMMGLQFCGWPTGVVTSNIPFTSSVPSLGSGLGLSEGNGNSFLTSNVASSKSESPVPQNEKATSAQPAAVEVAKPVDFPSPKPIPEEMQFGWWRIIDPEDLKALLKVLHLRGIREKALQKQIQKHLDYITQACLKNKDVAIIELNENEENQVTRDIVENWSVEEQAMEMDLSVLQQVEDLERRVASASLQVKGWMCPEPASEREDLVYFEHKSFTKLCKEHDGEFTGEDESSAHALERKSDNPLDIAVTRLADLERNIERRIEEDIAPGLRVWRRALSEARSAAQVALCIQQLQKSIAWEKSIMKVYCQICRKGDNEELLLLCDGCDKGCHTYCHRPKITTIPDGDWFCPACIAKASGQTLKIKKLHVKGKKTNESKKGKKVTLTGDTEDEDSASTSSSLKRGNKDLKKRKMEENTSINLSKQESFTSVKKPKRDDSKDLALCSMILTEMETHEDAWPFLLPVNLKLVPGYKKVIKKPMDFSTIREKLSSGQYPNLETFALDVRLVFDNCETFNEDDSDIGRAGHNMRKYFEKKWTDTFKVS
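BAZ2B 50 nM plus b-H3(5-23)K14Ac 50 nM, PBS pH 7.4/0.01% Tween-20, 30 min RT; compound added (max 110 uM), 30 min RT; streptavidin donor/Ni-chelate acceptor beads 10 ug/mL final, 20 min dark; AlphaScreen read.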
JMJD2A Tudor inh = blocks the human JMJD2A Tudor domain | AlphaScreen JMJD2A-Tudor / H3K4me3 peptide binding | Potency, µM (titrated, usually from 114 µM), for the others: at the highest dose activity change, negative = inhibition, most hits filed as inhibitors | actives 4.4% (n = 390,000) | AID 504339; further: on the % scale 0 is the no-effect control and ±100 the full control effect; nearly all actives have a fitted effect of over 50% in size
The depositor's hits bear a star; ? = inconclusive; . = not tested or not shown; [ ] = dose if it differs, or a comment. This is a sample that favours compounds with a hit; in the whole collection about 12% have one here. The call rests on the fitted dose curve; in most records, active means well fitted curve in the direction sought with a large enough effect; inconclusive means small, poorly fitted or top-dose-only effect, or another doubt; inactive means no such curve, though single readings can be large; an effect the other way counts as inactive or inconclusive. Potency means the concentration at half of the fitted maximal effect.

SMILES | HP1b binding inh | G9a inh | L3MBTL1 block | Sfp inh | BAZ2B block | JMJD2A Tudor inh
CCCCN(CCCNC(=O)c1c(C)cc(=O)oc1C)c1ccccc1 | ? | 50.1µM* | -29.5% | 11.6% | 44.7µM* | 50.1µM*
CC(=O)OC[C@@H]1O[C@@H](O/N=C2/C[C@@H](O)[C@@H](O)[C@@H]3[C@@H]4C(=O)N(Cc5ccc6c(c5)OCO6)C(=O)[C@H]4CC[C@H]23)[C@H](OC(C)=O)[C@H](OC(C)=O)[C@@H]1OC(C)=O | . | . | . | 20.4% | . | .
CCN(CC)S(=O)(=O)c1ccc(NCC2COc3ccccc3O2)c([N+](=O)[O-])c1 (configuration not stated) | ? | ? | -11.3% | 4.1% | ? | ?
CC(C)OCCCNC(=O)c1cc2c(-c3ccc(Cl)cc3)nn(C)c2s1 | 38.2% | 3.5%[59 µM] | . | . | . | -1.3%
O=C(O)c1ccc2c(c1)C(=O)/C(=C\c1ccco1)C2=O | ? | 8.91µM* | 3.16µM* | 22.4µM* | 35.5µM* | 25.1µM*
COc1cccc(NC(=O)CN(C)C(=O)c2cccc(S(=O)(=O)N3c4ccccc4CC3C)c2)c1 (configuration not stated) | 10.2% | 15.8µM* | -9.0% | . | 2.4% | -27.0%
[O-]/[N+](=C\c1ccc(F)cc1)c1ccccc1 | 4.0% | 7.94µM* | . | -17.8% | 3.5% | -1.2%
Cc1ccc(-n2ncc3c(NC4CCCCC4)ncnc32)cc1C | 27.1% | 2.4%[59 µM] | . | . | -0.2% | 1.2%
Cc1ccc(C2NNC(=O)C2NC(=O)c2ccccc2)cc1 (configuration not stated) | 0.6% | 2.24µM* | . | -11.2% | -7.0% | ?
O=S(=O)(c1ccc2c(c1)OCCO2)N1CCN(S(=O)(=O)c2c(Cl)cc(C(F)(F)F)cc2Cl)CC1 | . | . | . | . | . | -13.0%
O=C(N=C1N=C2C=CC(Br)=CN2Cc2ccccc21)c1ccc([N+](=O)[O-])cc1[N+](=O)[O-] | -8.6%[57 µM] | 50.1µM* | -13.9% | 0.0% | -23.4% | ?
Cc1noc(C)c1C(=O)N1CCC[C@@]2(CCN(C(c3ccccc3)c3ccccc3)C2)C1 | . | -4.9%[12.7 µM] | . | -10.7% | . | .
COc1ccc(-c2nc(CCNC(=O)c3c(F)cccc3Cl)cs2)cc1 | 19.4%[57 µM] | 14.0%[59 µM] | . | . | 0.3% | -15.8%
O=C(CCl)N1N=C(c2ccco2)CC1c1cccs1 (configuration not stated) | 16.2% | 10µM* | -9.7% | 28.2µM* | -4.7% | -17.6%
Cc1ccc2[nH]c3c(c2c1)CCCC3NCCO (configuration not stated) | -15.6% | 50.1µM* | -13.1% | -8.8% | ? | ?
CCOC(=O)c1c(O)c(O)c(C(=O)OCC)n1-c1ccccc1 | -17.0% | 8.91µM* | 0.9% | 31.6µM* | -28.9% | 35.5µM*
CN(C(=O)CSc1nnc(-c2ccco2)n1N)C1CCCCC1 | 39.9% | -0.5% | -1.7% | 14.2% | 0.1% | -6.3%
NC(=O)CCCCC1CCSS1 (configuration not stated) | . | 13.6%[59 µM] | . | 10.6% | . | .
Oc1c(Br)cc(Br)cc1CNc1ccc(F)cc1 | -15.6% | 44.7µM* | . | -26.7% | 39.8µM* | ?
CN(C)c1cccc2c(/C=N/O)ccc(N(C)C)c12 | -11.1% | ? | -4.9% | 19.6% | -14.9% | -17.4%
Cc1ccc(CNC(=O)c2ccc(NC(=O)N3CCSc4ncccc43)cc2)cc1 | 56.0% | -6.3%[59 µM] | . | . | -1.0% | -15.4%
CCC(=O)N1CCc2cc(Br)cc(S(=O)(=O)N3CCC(C(=O)Nc4ccccc4CC)CC3)c21 | 31.3% | 8.6%[59 µM] | . | . | -1.5% | -8.9%

High-throughput results deposited in PubChem BioAssay by National Center for Advancing Translational Sciences (NCATS).
